PostGolgi ctrl: growth inhibition of yeast control strain, primary screen, counter-screen for post-Golgi transport modulator project. efflux-deficient yeast background strain, growth absorbance A615, 16 h. AID 738, 2007. inhibition, % at 10 µM. hit rate 5% among 98,000
CYP2C19 inhib: blockers of cytochrome P450 2C19 activity – biochemical, luminescence, ADME assay, primary screen; P33261; CYP2C19 Supersomes, luciferin-H EGE luminescence, 30 min; inhibition, % at 5 µM; hit rate 21% among 96,000; AID 778, 2007;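 active means CYP2C19 inhibition above a set limit at 5 µM in the primary screen, cut at about 50% in these data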;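 further: plate controls were negative control wells for no effect and 2.5 mM tranylcypromine positive control for full effect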
CYP2C19 act: human CYP2C19 activators, primary screen, biochemical, luminescence | recombinant CYP2C19, luciferin-H EGE luminescence; active compounds read high; 0 = fully inhibited enzyme, 1 = untreated enzyme | 96,000 tested, under 10 active | activation factor at 5 µM;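 active means activation factor of at least 2 at 5 µM in the primary screen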;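 further: 0 = wells with 2.5 mM tranylcypromine and 1 = vehicle-only wells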
PostGolgi yeast: phenotypic screen on post-Golgi transport, primary screen; post-Golgi transport phenotypic cell assay; inhibition, % at 10 µM; hit rate 0.9% among 98,000;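 further: yeast cells grown in 1536-well plates; yeast grown about 18 h at 30C before absorbance read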
CYP2C9 inhib: blockers of cytochrome P450 2C9 activity – biochemical, luminescence, ADME assay, primary screen. P11712. CYP2C9 Supersomes, luciferin-H conversion. inhibition, % at 5 µM. hit rate 20% among 96,000. AID 777, 2007;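 active means blocking of liver enzyme CYP2C9 beyond about 50% at 5 µM, limit read from the data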
Target sequence (P11712 whole entry, looked up): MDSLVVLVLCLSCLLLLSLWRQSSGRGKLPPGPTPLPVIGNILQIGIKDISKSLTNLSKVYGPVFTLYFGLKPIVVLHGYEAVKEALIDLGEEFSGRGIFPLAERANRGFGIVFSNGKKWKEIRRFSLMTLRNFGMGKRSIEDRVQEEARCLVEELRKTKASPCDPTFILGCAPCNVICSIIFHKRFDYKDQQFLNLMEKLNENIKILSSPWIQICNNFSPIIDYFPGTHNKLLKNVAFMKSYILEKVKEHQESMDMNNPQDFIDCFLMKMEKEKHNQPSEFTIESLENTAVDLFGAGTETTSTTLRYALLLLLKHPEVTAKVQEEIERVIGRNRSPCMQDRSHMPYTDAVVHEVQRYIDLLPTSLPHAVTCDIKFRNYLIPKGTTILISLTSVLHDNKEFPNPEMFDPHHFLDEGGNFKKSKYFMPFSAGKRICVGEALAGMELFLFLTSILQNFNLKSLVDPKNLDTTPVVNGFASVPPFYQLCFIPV
CYP2C9 act: human CYP2C9 activators, primary screen, biochemical, luminescence. recombinant CYP2C9, luciferin-H conversion; active compounds read high; factor 1 = untreated enzyme, 0 = blocked. activation factor at 5 µM. hit rate 1.4% among 96,000. AID 1024, 2008;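 active means activation factor of 2 or more for CYP2C9 at a 5 µM dose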;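 further: 0 = sulfaphenazole-blocked wells and 1 = vehicle-only wells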
The depositor's hits bear a star; / = no result given. This is a sample that favours compounds with a hit; in the whole collection about 32% have one here. Unless noted, no stated cut-off is given here; in the data, active means inhibition above about 30%; inactive means the rest.

SMILES | PostGolgi ctrl | CYP2C19 inhib | CYP2C19 act | PostGolgi yeast | CYP2C9 inhib | CYP2C9 act
CCCc1c(C)[nH]c2ccccc2c1=O | 14 | -6 | 1.1 | -4 | -224 | 3.2*
CCCOC(=O)CSC1=C(C#N)C(c2ccccc2OCC)C(C#N)C(=O)N1 (stereo not given) | 3 | 43 | 0.6 | 22 | 67* | 0.3
COc1cc2c(cc1OC)CN(C(=O)Cc1ccc(OC)c(S(=O)(=O)N3CCOCC3)c1)CC2 | 1 | -6 | 1.1 | -2 | 6 | 0.9
Cc1ccc2c(c1)cc(C)c1nnc(SCC(=O)NCc3ccco3)n12 | 14 | 23 | 0.8 | -4 | -29 | 1.3
Cc1ccc(C(=O)CSc2nccn2-c2ccccc2)cc1 | 4 | 56* | 0.4 | -4 | 31 | 0.7
Cc1nnc(NC(=O)C2CCCN(S(=O)(=O)Cc3ccccc3)C2)s1 (stereo not given) | -4 | 10 | 0.9 | 4 | 11 | 0.9
CC1CC(=O)N(CC(=O)Nc2ccc3c(c2)OCO3)c2ccccc2S1 (stereo not given) | 10 | 44 | 0.6 | 10 | 28 | 0.7
C#CCOc1nc(OCC#C)nc(OCC#C)n1 | 4 | 89* | 0.1 | -2 | 40 | 0.6
CCOC(=O)Cc1csc(NC(=O)c2ccc(Br)o2)n1 | 5 | 45 | 0.6 | 6 | 60* | 0.4
O=C(OCc1ccccc1)C1CCCN1C(=O)c1ccccc1[N+](=O)[O-] (stereo not given) | 16 | 35 | 0.6 | 4 | 20 | 0.8
CN1CCN(S(=O)(=O)c2ccc(N)cc2)CC1 | -3 | / | / | 6 | / | /
O=C(c1ccco1)N1CCN(CC(=O)N2c3ccccc3CCc3ccccc32)CC1 | -2 | 17 | 0.8 | -5 | 61* | 0.4
NS(=O)(=O)c1ccc(CCNC2CC(=O)N(Cc3ccccc3)C2=O)cc1 (stereo not given) | 32* | -7 | 1.1 | -3 | 11 | 0.9
Cc1onc(-c2c(F)cccc2Cl)c1C(=O)N1CCN(S(C)(=O)=O)CC1 | -11 | -1 | 1 | -8 | -22 | 1.2
CCCn1c(SCC(=O)N2c3ccccc3Sc3ccccc32)nc2c1c(=O)n(C)c(=O)n2C | 32* | 8 | 0.9 | 14 | 49 | 0.5
Cc1csc(SCC(=O)c2ccc(S(=O)(=O)N3CCOCC3)cc2)n1 | 7 | 48 | 0.5 | 16 | 40 | 0.6
O=C(NC1CCCCC1)N1CCN(c2ncccn2)CC1 | 2 | 60* | 0.4 | 9 | 18 | 0.8
O=C(CSc1nc2ccccc2o1)NCc1ccco1 | 8 | 72* | 0.3 | 6 | 0 | 1
Cc1nnc2sc(-c3ccc(-c4ccc(Cl)c(C(F)(F)F)c4)o3)nn12 | / | 23 | 0.8 | / | -1 | 1
CC(CCc1ccccc1)NC(=O)c1ccc(C(=O)NC(C)CCc2ccccc2)cc1 (stereo not given) | -8 | 10 | 0.9 | 2 | 16 | 0.8
CCc1ccc(N=CC23c4ccccc4C(c4ccccc42)C2C(=O)N(c4ccc(OC)cc4)C(=O)C23)cc1 (stereo not given) | 13 | 29 | 0.7 | -3 | 3 | 1
COC(=O)c1cc(C(=O)OC)cc(S(=O)(=O)Nc2ccc(Cl)c(N)c2)c1 | 14 | 94* | 0.1 | 15 | 2 | 1
COc1ccc(Br)cc1C1CC(=O)N2CN(C)CSC2=C1C#N (stereo not given) | 3 | 60* | 0.4 | 0 | 88* | 0.1
Cc1cc(OC(=O)CNC(=O)OC(C)(C)C)c2c(C)cc(=O)oc2c1 | 4 | 17 | 0.8 | 0 | -88 | 1.9
CN(C)S(=O)(=O)c1ccc(NC(=O)COC(=O)c2ccccn2)cc1 | 2 | -3 | 1 | -19 | -8 | 1.1
SMILES | PostGolgi ctrl | CYP2C19 inhib | CYP2C19 act | PostGolgi yeast | CYP2C9 inhib | CYP2C9 act
COc1ccccc1N(CC(=O)Nc1ccc(F)c(F)c1)S(C)(=O)=O | 4 | 88* | 0.1 | -10 | 66* | 0.3
CCOC(=O)c1sc(NC(=O)CSc2nnc(Cc3ccccc3)o2)c(C(=O)OCC)c1C | 1 | 54* | 0.5 | 12 | 78* | 0.2
O=C(COc1cc(O)c2c(=O)cc(-c3ccccc3)oc2c1)c1ccc(F)cc1 | 16 | 8 | 0.9 | 4 | 40 | 0.6
CC(C)Oc1ccc2c3c(c(=O)oc2c1)CCC3 | 6 | 79* | 0.2 | -5 | 24 | 0.8
COc1c(C)cccc1C(=O)Nc1ccc(N2CCOCC2)c(Cl)c1 | 5 | 11 | 0.9 | -1 | -71 | 1.7
CC1(C)NC(=O)N(CC(O)CN2CCCC2)C1=O (stereo not given) | -1 | -6 | 1.1 | 3 | -10 | 1.1
Brc1ccc(C2=CC(c3cccs3)n3ncnc3N2)cc1 (stereo not given) | 15 | 35 | 0.7 | 2 | 42 | 0.6
C=CCOC(=O)C1=C(C)NC(SCC(=O)Nc2ccc(C)c(Cl)c2)=C(C#N)C1c1ccco1 (stereo not given) | -7 | 52* | 0.5 | 9 | 79* | 0.2
O=C(COc1ccccc1Cl)c1ccc2c(c1)CCCC2 | 7 | 0 | 1 | -4 | -93 | 1.9
Cc1ccsc1C(=O)Nc1cc(C(C)(C)C)nn1-c1ccccc1 | 13 | 26 | 0.7 | 7 | 23 | 0.8
CN(C)S(=O)(=O)c1ccc(-c2ccccc2)cc1 | 2 | 36 | 0.6 | 0 | 40 | 0.6
COC(=O)c1cccc(OCC(O)Cn2ccnc2)c1 (stereo not given) | 10 | 100* | 0 | 1 | 88* | 0.1
Cc1cc(C)c(S(=O)(=O)n2ccc(-c3ccc(OCCN(C)c4ccccn4)cc3)n2)c(C)c1 | 2 | 14 | 0.9 | -4 | 57* | 0.4
O=C(CCN1C(=O)c2ccccc2C1=O)N1CCC(c2ccccc2)C1 (stereo not given) | 32* | 72* | 0.3 | -23 | -12 | 1.1
Cc1nn(C(=O)c2cc3sccc3[nH]2)c(C)c1C | 22 | -11 | 1.1 | -6 | -6 | 1.1
COc1ccccc1CNC(=O)C1CC(c2ccccc2[N+](=O)[O-])=NO1 (stereo not given) | 13 | 43 | 0.6 | -7 | -180 | 2.8*
CC(C)N(C(=O)COC(=O)c1cc(Cl)cc(Cl)c1N)C(C)C | 30 | 83* | 0.2 | -3 | 66* | 0.3
COCCNc1oc(-c2ccc(F)cc2)nc1C#N | 2 | 30 | 0.7 | 6 | 30 | 0.7
CCOC(=O)c1ccc(OCc2nc(-c3cccs3)no2)cc1 | 6 | 22 | 0.8 | -2 | 67* | 0.3
